Compound activity: PubChem, National Center for Advancing Translational Sciences (NCATS)
ATXN2 expr inh: Primary qHTS for Inhibitors of ATXN expression | HEK-293 ATXN2-luciferase reporter, luminescence, 24 h | Potency, µM (titrated, usually from 57 µM), for the others: top-dose activity change, negative = inhibition, actives largely listed as inhibitors | actives 0.72% (n = 360,000); further: on the % scale 0 is the no-effect control and ±100 the full control effect; nearly all actives have a fitted effect of over 55% in size
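ATXN2-luciferase reporter cells (luciferase flanked by upstream and downstream ATXN2 gene portions) were treated 24 h at 37 °C with compounds at up to 57 uM. SteadyGlo luminescence gave expression; GF-AFC fluorescence gave viability.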
A549 tox: Nrf2 qHTS screen for inhibitors: counterscreen for cytotoxicity; A549 ARE-Fluc cells, CellTiter-Fluor viability, 18-24 h; Potency, µM (doses to about 46 µM), without a hit: at the top dose activity change, negative = cytotoxicity, most hits filed as inhibitors; actives 0.16% (n = 390,000); AID 504648, 2011; further: on the % scale 0 is the no-effect control and ±100 the full control effect
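A549 ARE-Fluc cells in 5% FBS OPTI-MEM, 5000 cells/well, rested 2 h then exposed to compounds in concentration-response for 18-24 h at 37 °C. Viability by CellTiter-Fluor fluorescence (Ex 405/Em 525) after 30 min; luciferase luminescence (BugLite, 15 min, RT) read afterwards.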
ATXN viability: Viability Counterscreen for Primary qHTS for Inhibitors of ATXN expression. S2 cells (HEK-293 line with an ATXN2-luciferase reporter) viability, CellTiter-Fluor protease fluorescence, 24 h. Potency, µM (doses to about 56.7 µM), most hits filed as cytotoxic. actives 0.49% (n = 400,000); further: nearly all actives have a fitted effect of over 40% in size
Nrf2 block: Nrf2 qHTS screen for inhibitors; Potency, µM (doses to about 46 µM), for inactives: at the highest dose activity change, negative = inhibition, most hits filed as inhibitors; actives 2.1% (n = 360,000); AID 504444, 2011; A549 ARE-Fluc reporter, luciferase luminescence, 18-24 h; further: on the % scale 0 is the no-effect control and ±100 the full control effect; nearly all actives have a fitted effect of over 60% in size
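Quantitative HTS in A549 cells stably bearing an antioxidant response element-firefly luciferase construct. Inhibition of Nrf2-driven transcription was scored by luminescence after 18-24 h of compound exposure at 37 °C.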
TGFb SMAD3 inh: qHTS for Inhibitors of TGF-b | actives 1.2% (n = 410,000) | HepG2 CAGA-GFP TGF-b/SMAD3 reporter, GFP fluorescence, 18 h; TGF-beta stimulated, 500 pg/mL final | Potency, µM (highest dose often 46.1 µM), for the others: top-dose activity, negative = inhibition, most hits filed as inhibitors; further: on the % scale 0 is the no-effect control and ±100 the full control effect; nearly all actives have a fitted effect of over 65% in size
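Inhibition of TGF-beta-driven CAGA-GFP reporter expression in HEPG2 cells is measured by cellular GFP fluorescence after 18 h stimulation with 500 pg/mL recombinant TGF-beta in 1% FBS medium at 37 degrees C.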
HepG2 tox: qHTS for Inhibitors of TGF-b: Cytotox Counterscreen. HepG2 CAGA-GFP viability, ATP luminescence, 18 h. Potency, µM (doses to about 46.1 µM), for inactives: at the highest dose activity change, negative = cytotoxicity, actives largely listed as cytotoxic. actives 0.76% (n = 410,000)
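CellTiter-Glo luminescence gave cytotoxicity after 18 hours at 37 degrees C. The cells were HepG2 CAGA-GFP in 1% FBS DMEM, stimulated with 500 pg/mL TGF-beta after compound addition. %Activity was normalised to no-cell wells (complete cell-killing) and DMSO (no toxicity), and curves were fitted and classified.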
Numbers without * were called inactive; i = inactive; ? = inconclusive; . = no result given; [ ] = remark or other dose. Compounds with a hit are over-represented: about 3.8% of the library has one in this group of screens. The call rests on the fitted dose curve; in most records, active means well fitted curve in the direction sought with a large enough effect; inconclusive means small, poorly fitted or top-dose-only effect, or another doubt; inactive means no such curve, though single readings can be large; an effect the other way counts as inactive or inconclusive. Potency means the concentration at half of the fitted maximal effect.

SMILES	ATXN2 expr inh	A549 tox	ATXN viability	Nrf2 block	TGFb SMAD3 inh	HepG2 tox
O=[N+]([O-])c1ccc(C=CC=Cc2ccccc2)cc1	.	.	i	.	-16.9%	-42.8%
O=C(Cn1ccc(=O)[nH]c1=O)Nc1ccc(O)c([N+](=O)[O-])c1	2.9%	-4.0%	i	1.3%	-1.0%	-5.1%
O=C(c1ccco1)c1cn(CCOc2ccc(F)cc2)c2ccccc12	-2.4%	-26.9%	i	23.1µM*	-16.4%	-15.0%
C=CCN(Cc1ccc(OC)c(OC)c1)C(=O)c1cc2cc(F)ccc2[nH]1	-20.2%	?	i	23.1µM*	?	-41.0%
CCc1cc(C(=O)NC2CCCN(Cc3ccccc3F)C2)n(C)n1 (centres undefined)	-21.4%	-8.8%	i	13µM*	-19.3%	-18.9%
COc1ccccc1-c1ccnc(-n2ncc(C(=O)N[C@H]3CCCCNC3=O)c2C2CC2)n1	.	.	i	.	.	.
Cn1cccc1-c1nc2ccc(NC(=O)c3cccs3)cc2[nH]1	16.0%	-13.9%	i	17.8µM*	8.4%	-27.7%
C/C(=N/NC(=O)c1ccc(Br)o1)c1cccc(NC(=O)c2ccc(F)cc2)c1	-1.8%	-10.5%	?	-22.8%	1.3%	-10.0%
CN1C(=O)CSc2ccc(NC(=O)N3CCN(c4ccccn4)CC3)cc21	13.3%	-0.7%	i	?	0.4%	1.8%
NCCCn1c(C(=O)c2ccc(Cl)cc2)c2ccc([N+](=O)[O-])cc2[n+]1[O-]	?	?	?	?	10µM*	-31.9%
O=C(NC1CCCCC1)C(c1cccnc1)N(C(=O)CCl)c1ccc(F)cc1 (centres undefined)	3.98µM*	-21.5%	6.31µM*	18.4µM*	?	-75.8%
COc1cc(-c2coc3c(C(=O)NCc4ccc(OC)c(OC)c4)cccc23)ccc1O	?	.	15.8µM*	.	?	-58.9%
CCN1c2ccccc2N(C)C1(C)c1ccccc1 (centres undefined)	17.8µM*	?	i	?	8.91µM*	-101.9%
CN(Cc1ccccc1)C(=O)c1c[nH]c2ccc(S(=O)(=O)Nc3ccccc3F)cc2c1=O	7.0%	15.5%	i	19.1%	-2.2%	-3.9%
Cc1ccccc1C(=O)/C(C#N)=N/Nc1c(C)n(C)n(-c2ccccc2)c1=O	7.08µM*	18.4µM*	?	8.2µM*	?	-5.3%
CC12CCC(C/C1=N\N=C1\NC(=O)/C(=C\c3cccc(Br)c3)S1)C2(C)C (centres undefined)	?	?	?	18.4µM*	?	-101.4%
COc1ccccc1NC(=S)NC12CN3CN(CN(C3)C1)C2	-4.4%	-6.1%	i	3.2%	-0.7%	5.3%
O=c1c(Cl)c(Cl)cnn1Cc1ccc(F)cc1	?	-7.6%	.	-2.5%	?	-94.7%
CN1c2cc(Cl)ccc2-c2nc(SCC(=O)Nc3ccc(F)cc3F)ncc2S1(=O)=O	-20.2%	-17.5%	i	16.4µM*	-2.1%	-18.1%
Cc1cc(Br)ccc1NC(=O)CSc1c2c(nc3ccccc13)CCC2	.	-11.4%	.	-16.2%	?	-69.5%
COc1cc(Br)cc(/C=N/NC(=O)Cc2ccc(C(F)(F)F)cc2[N+](=O)[O-])c1O	?	?	i	16.4µM*	10µM*	15.8µM*
CC(=O)OCc1cnc(C)c2oc(=O)c(C(=O)Nc3cccc(F)c3)cc12	-1.7%	10.9%	i	.	32.4%	-0.6%
O=C(COC(=O)c1cnccn1)c1cccc([N+](=O)[O-])c1	.	0.5%	i	2.1%	-5.3%	4.9%
Cc1cc(N/N=C/c2cccc(Cl)c2)nc(-n2nc(C)cc2C)n1	?	-20.8%	?	16.4µM*	-20.5%	-41.2%
CCC(=O)N1N=C(c2c(-c3ccccc3)c3cc(Cl)ccc3[nH]c2=O)CC1c1ccco1 (centres undefined)	?	?	i	23.1µM*	-23.4%	-63.2%
SMILES	ATXN2 expr inh	A549 tox	ATXN viability	Nrf2 block	TGFb SMAD3 inh	HepG2 tox
O=C(Nc1nnc(-c2cccs2)s1)c1cccc(F)c1	26.8%	-13.8%	i	3.7%	-0.2%	-2.4%
O=S(=O)(Nc1nc2ccccc2nc1NCc1ccco1)c1ccc(Cl)cc1	-8.5%	-12.9%	i	20.6µM*	?	-23.9%
COc1ccccc1NC(=O)c1cc2c(CO)cnc(C)c2oc1=Nc1ccccc1	-26.4%	2.9%	i	3.7%	-0.9%	-3.7%
CC(=NNc1nc2ccccc2s1)c1ncccn1	?	?	1.41µM*	?	0.794µM*	-35.7%
COCC(=O)N1CCC(n2nccc2NC(=O)CCOc2ccccc2)CC1	.	-3.8%	.	?	-17.0%	-5.7%
Cc1ccc(NC(=O)CCNC(=O)c2ccc(Br)cc2)cc1S(=O)(=O)N1CCOCC1	-13.0%	-7.0%	?	-29.3%	-17.0%	-7.2%
O=C(COc1ccccc1C(=O)Nc1ccccc1)Nc1cccc([N+](=O)[O-])c1	.	.	.	.	-2.0%	-1.5%
CCOC(=O)c1sc2nc(CC(=O)OC)nc(NCc3ccc(F)cc3)c2c1C	-16.6%	?	i	10.3µM*	16.2%	-16.3%
O=C(CN1c2ccccc2S(=O)(=O)c2ccccc21)NCc1ccc(F)cc1	0.0%	-4.0%	?	-11.5%	10.4%	-4.0%
O=C1CCCC(O)=C1C=NCc1ccccc1	4.74µM*	-0.8%	i	-1.9%	-10.2%	1.2%
N#Cc1ccc(CN2CCN(C(=O)c3ccc(S(=O)(=O)N4CCCCCC4)cc3)CC2)cc1	.	-9.1%	?	16.4µM*	?	-16.2%
Cc1nc(C)c(C(=O)NCCC(c2ccccc2)c2ccccc2)o1	-25.3%	-21.8%	i	10.3µM*	-21.7%	-27.2%
Cc1ccc(S(=O)(=O)N(C(=O)c2ccncc2)c2ccc(OC(=O)c3ccncc3)c3ccccc23)c(C)c1	?	-0.1%	?	-16.4%	?	-7.5%
Cc1ccn2c(Nc3ccc(F)cc3)c(-c3ccccn3)nc2c1	-0.4%	?	?	16.4µM*	84.6%	68.9%
COc1ccc(-n2nc(C(=O)N3CCN(c4cccc(C)c4C)CC3)c3c4ccccc4n(C)c3c2=O)cc1	1.3%	9.0%	i	21.2%	-3.8%	-5.3%
CC1(C)CC(=O)C2=C(C1)NC(Nc1nc3ccccc3o1)=NC2c1cccc(F)c1 (centres undefined)	.	-1.0%	.	3.5%	6.0%	-12.2%
C/C(=N\NC(=O)c1ccc(Cl)cc1)c1ccccn1	?	?	?	3.66µM*	2µM*	-24.0%
